From PubChem BioAssay (Tox21)
A number with no mark means an inactive call. Inconclusive results are not listed. A call without a number means that no potency is given here. Calls of active or inactive are those of the source. Calls follow the shape of the dose curve; as a rule, active = well fitted curve in the direction sought with a large enough effect in the repeat runs; inconclusive = weak or mixed curves; inactive = no such curve, though single readings can be large; an effect the other way counts as inactive or inconclusive.
Potency is read from the fitted curve at half-maximal effect.

Assay: qHTS assay to identify small molecule HDAC inhibitors - cell viability counter screen (AID 1259365); also: nearly all actives have a fitted effect of over 50% in size
Settings: HCT-116 viability, CellTiter-Glo ATP luminescence, 2 h; series mostly up to 92.4 µM
Outline: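 Following a 2hr exposure of overnight-plated wild-type HCT-116 cells to DMSO-delivered compounds, CellTiter-Glo was added and luminescence recorded after 30min at room temperature.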
With `Cc1ccc(Cl)c(Nc2ccccc2C(=O)O)c1Cl` the Potency was “inactive”. With `Cc1cc(=O)c2c(O)c3c(O)cc(=O)c4c3c3c(cc(O)c1c23)C(C)(C)C=4O` the activity change, negative = cytotoxicity was 2.88% [at 19 µM]. With `NC1[C@H]2CN(c3nc4c(cc3F)c(=O)c(C(=O)O)cn4-c3ccc(F)cc3F)C[C@@H]12` (some centres undefined) the Potency was “inactive”. For `CCOC(=O)c1ccc(O)c(O)c1`, the Potency was “inactive”. For `CCCCCCCCOc1ccc(C(=O)O)cc1`, the Potency was “inactive”. For `CC1CC(OC(=O)C(O)c2ccccc2)CC(C)(C)N1C` (centres undefined), the Potency was “inactive”. With `CC(C)(C)C(=O)C(=O)O` the Potency was “inactive”. With `CCC1(CO)COCOC1` the Potency was “inactive”. With `O=c1cc(-c2ccccc2)oc2cc(O)cc(O)c12` the Potency was “inactive”. With `CC[C@]1(O)C[C@H]2CN(CCc3c([nH]c4ccccc34)[C@@](C(=O)OC)(c3cc4c(cc3OC)N(C=O)[C@H]3[C@@](O)(C(=O)OC)[C@H](OC(C)=O)[C@]5(CC)C=CCN6CC[C@]43[C@@H]65)C2)C1` the Potency was “inactive”. For `OC(CCN1CCCC1)(c1ccccc1)C1CCCCC1` (centres undefined), the Potency was “inactive”. With `COC(=O)[C@H]1[C@H]2C[C@@H]3c4[nH]c5cc(OC)ccc5c4CCN3C[C@H]2C[C@@H](OC(=O)/C=C/c2ccc(O)c(OC)c2)[C@@H]1OC` the Potency was “inactive”. For `Nc1nnc(-c2ccc([N+](=O)[O-])o2)o1`, the Potency was “inactive”. In the case of `Oc1ccc(Cl)c2cccnc12`, the Potency is reported as “inactive”. In the case of `CCCCCCCC/C=C\CCCCCCCCO`, the Potency is reported as “inactive”. In the case of `O=C(OCC(O)CO)c1ccccc1Nc1ccnc2cc(Cl)ccc12` (centres undefined), the Potency is reported as “inactive”. With `CC(CC1c2ccccc2CCc2ccccc21)CN(C)C` (centres undefined) the Potency was “inactive”. In the case of `C[C@H]1C[C@H](O)c2ccsc2S1(=O)=O`, the Potency is reported as “inactive”. For `COc1ccc(OC(=O)N(CC(=O)O)Cc2ccc(OCCc3nc(-c4ccccc4)oc3C)cc2)cc1`, the Potency was “inactive”. For `CC(CN(C)C)C(C)(O)Cc1ccc(Cl)cc1` (centres undefined), the Potency was “inactive”. With `COC(=O)c1nc(Cl)c(Cl)nc1N` the Potency was “inactive”. For `O=C(O)CCc1nc(-c2ccccc2)c(-c2ccccc2)o1`, the Potency was “inactive”. In the case of `CC1=C(Br)C(=O)C(Br)=C/C1=C(/c1ccccc1S(=O)(=O)O)c1cc(Br)c(O)c(Br)c1C`, the Potency is reported as 18.6 µM (active). With `CC1=Nc2ccc3ccccc3c2C1(C)C` the Potency was “inactive”. For `CCCCN1CCCC1C(=O)Nc1c(C)cc(C)cc1C` (centres undefined), the Potency was “inactive”. With `CN1C(=O)N(c2ccccc2Br)Cc2cnc(Nc3ccc4c(c3)OCC(CO)O4)nc21` (centres undefined) the Potency was “inactive”. In the case of `CC(CCC(=O)O)C(=O)O` (centres undefined), the Potency is reported as “inactive”. In the case of `CN1C(=O)c2ccccc2C1=O`, the Potency is reported as “inactive”. With `CCOc1ccccc1O[C@H](c1ccccc1)[C@H]1CNCCO1` the Potency was “inactive”. With `CCCCCC#CC(=O)OC` the Potency was “inactive”. With `NCCNCCO` the Potency was “inactive”. For `COC(=O)C1=C(C)NC(C)=C(C(=O)O[C@@H]2CCCN(Cc3ccccc3)C2)[C@@H]1c1cccc([N+](=O)[O-])c1`, the Potency was “inactive”. In the case of `COc1cc(N)c(Cl)cc1C(=O)NC1CCN(CCCOc2ccc(F)cc2)CC1OC` (centres undefined), the Potency is reported as “inactive”.

Assay: qHTS assay to identify small molecule agonists of the sonic hedgehog signaling (Shh) pathway - cell viability counter screen (AID 1259366); also: nearly all actives have a fitted effect of over 50% in size
Settings: NIH/3T3 Gli1-Luc viability, CellTiter-Fluor, 24 h; series mostly up to 92.4 µM
Outline: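 After a 4hr attachment at 37C, NIH/3T3 cells bearing an integrated Gli1-driven luciferase reporter were dosed with compounds. Treatment lasted 24hr, with the final hour including CellTiter-Fluor for a fluorescence viability measurement.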
With `NC1[C@H]2CN(c3nc4c(cc3F)c(=O)c(C(=O)O)cn4-c3ccc(F)cc3F)C[C@@H]12` (some centres undefined) the Potency was 21.1 µM (active). For `CCOC(=O)c1ccc(O)c(O)c1`, the Potency was “inactive”. In the case of `CCCCCCCCOc1ccc(C(=O)O)cc1`, the Potency is reported as “inactive”. For `CC1CC(OC(=O)C(O)c2ccccc2)CC(C)(C)N1C` (centres undefined), the Potency was “inactive”. For `CC(C)(C)C(=O)C(=O)O`, the Potency was “inactive”. For `CCC1(CO)COCOC1`, the Potency was “inactive”. For `O=c1cc(-c2ccccc2)oc2cc(O)cc(O)c12`, the Potency was 48.6 µM (active). With `CCOC(=O)c1ccc(C#Cc2ccc3c(c2)C(C)(C)CCS3)nc1` the Potency was “inactive”. With `COC(=O)[C@H]1[C@H]2C[C@@H]3c4[nH]c5cc(OC)ccc5c4CCN3C[C@H]2C[C@@H](OC(=O)/C=C/c2ccc(O)c(OC)c2)[C@@H]1OC` the Potency was “inactive”. In the case of `CCCCCCCC/C=C\CCCCCCCCO`, the Potency is reported as “inactive”. In the case of `O=C(OCC(O)CO)c1ccccc1Nc1ccnc2cc(Cl)ccc12` (centres undefined), the Potency is reported as 29.8 µM (active). For `C[C@H]1C[C@H](O)c2ccsc2S1(=O)=O`, the Potency was “inactive”. In the case of `CO/N=C(/C(=O)N[C@@H]1C(=O)N2C(C(=O)O)=C(COC(N)=O)CS[C@H]12)c1ccco1`, the Potency is reported as “inactive”. For `COc1ccc(OC(=O)N(CC(=O)O)Cc2ccc(OCCc3nc(-c4ccccc4)oc3C)cc2)cc1`, the Potency was “inactive”. With `CC(CN(C)C)C(C)(O)Cc1ccc(Cl)cc1` (centres undefined) the Potency was “inactive”. In the case of `O=C(O)CCc1nc(-c2ccccc2)c(-c2ccccc2)o1`, the Potency is reported as “inactive”. For `CCC(OCCCOC)OC(C)=O` (centres undefined), the Potency was “inactive”. In the case of `CCCCN1CCCC1C(=O)Nc1c(C)cc(C)cc1C` (centres undefined), the Potency is reported as “inactive”. With `CC(C)C(O)(c1ccc(OC(F)(F)F)cc1)c1cncnc1` (centres undefined) the Potency was “inactive”. With `CCCCCC#CC(=O)OC` the Potency was “inactive”. In the case of `NCCNCCO`, the Potency is reported as “inactive”.

Assay: qHTS assay to identify small molecule antagonists of the sonic hedgehog signaling (Shh) pathway - cell viability counter screen (AID 1259367); also: nearly all actives have a fitted effect of over 55% in size
Settings: NIH/3T3 Gli1-Luc viability, CellTiter-Fluor, 24 h; series mostly up to 92.4 µM
Outline: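 Seed 3T3 Gli1-Luc cells at 2,000 per well; incubate 4 hr; add compound in DMSO, then conditioned medium; incubate at 37C with 5% CO2; add CellTiter-Fluor after 23 hr; read fluorescence 1 hr later.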
With `Cc1ccc(Cl)c(Nc2ccccc2C(=O)O)c1Cl` the Potency was “inactive”. For `Cc1cc(=O)c2c(O)c3c(O)cc(=O)c4c3c3c(cc(O)c1c23)C(C)(C)C=4O`, the viability change, negative = cytotoxic was -14.6% [at 19 µM]. In the case of `CCOC(=O)c1ccc(O)c(O)c1`, the Potency is reported as “inactive”. For `CCCCCCCCOc1ccc(C(=O)O)cc1`, the Potency was “inactive”. In the case of `CC1CC(OC(=O)C(O)c2ccccc2)CC(C)(C)N1C` (centres undefined), the Potency is reported as “inactive”. For `CC(C)(C)C(=O)C(=O)O`, the Potency was “inactive”. With `CCC1(CO)COCOC1` the Potency was “inactive”. In the case of `O=c1cc(-c2ccccc2)oc2cc(O)cc(O)c12`, the Potency is reported as 61.1 µM (active). For `CCOC(=O)c1ccc(C#Cc2ccc3c(c2)C(C)(C)CCS3)nc1`, the Potency was “inactive”. For `COC(=O)[C@H]1[C@H]2C[C@@H]3c4[nH]c5cc(OC)ccc5c4CCN3C[C@H]2C[C@@H](OC(=O)/C=C/c2ccc(O)c(OC)c2)[C@@H]1OC`, the Potency was “inactive”. For `O=C1c2ccccc2C(=O)C1(O)O`, the Potency was 54.8 µM (active). For `Nc1nnc(-c2ccc([N+](=O)[O-])o2)o1`, the Potency was 27.3 µM (active). With `Oc1ccc(Cl)c2cccnc12` the Potency was 3.35 µM (active). In the case of `CCCCCCCC/C=C\CCCCCCCCO`, the Potency is reported as “inactive”. With `O=C(OCC(O)CO)c1ccccc1Nc1ccnc2cc(Cl)ccc12` (centres undefined) the Potency was 29.8 µM (active). For `CC(CC1c2ccccc2CCc2ccccc21)CN(C)C` (centres undefined), the Potency was “inactive”. In the case of `C[C@H]1C[C@H](O)c2ccsc2S1(=O)=O`, the Potency is reported as “inactive”. With `CO/N=C(/C(=O)N[C@@H]1C(=O)N2C(C(=O)O)=C(COC(N)=O)CS[C@H]12)c1ccco1` the Potency was “inactive”. With `COc1ccc(OC(=O)N(CC(=O)O)Cc2ccc(OCCc3nc(-c4ccccc4)oc3C)cc2)cc1` the Potency was “inactive”. With `CC(CN(C)C)C(C)(O)Cc1ccc(Cl)cc1` (centres undefined) the Potency was “inactive”. For `COC(=O)c1nc(Cl)c(Cl)nc1N`, the Potency was 5.31 µM (active). In the case of `O=C(O)CCc1nc(-c2ccccc2)c(-c2ccccc2)o1`, the Potency is reported as “inactive”. For `CCC(OCCCOC)OC(C)=O` (centres undefined), the Potency was “inactive”. For `CC1=C(Br)C(=O)C(Br)=C/C1=C(/c1ccccc1S(=O)(=O)O)c1cc(Br)c(O)c(Br)c1C`, the Potency was 20.8 µM (active). In the case of `CN1C(=O)N(c2ccccc2Br)Cc2cnc(Nc3ccc4c(c3)OCC(CO)O4)nc21` (centres undefined), the Potency is reported as 1.72 µM (active). In the case of `CC(C)C(O)(c1ccc(OC(F)(F)F)cc1)c1cncnc1` (centres undefined), the Potency is reported as “inactive”. With `CC(CCC(=O)O)C(=O)O` (centres undefined) the Potency was “inactive”. In the case of `CCCCCC#CC(=O)OC`, the Potency is reported as “inactive”. For `NCCNCCO`, the Potency was “inactive”. For `COc1cc(N)c(Cl)cc1C(=O)NC1CCN(CCCOc2ccc(F)cc2)CC1OC` (centres undefined), the Potency was “inactive”.
